Compound activity: PubChem BioAssay, Sanford-Burnham Center for Chemical Genomics
CYP2C9 inh – human CYP2C9 inhibition. inhibition, % at 5 µM. 20% of 96,000 active. CYP2C9 Supersomes, luciferin-H conversion, luminescence. P11712;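 active = blocking of liver enzyme CYP2C9 beyond about 50% at 5 µM, limit read from the data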
Target sequence (P11712 whole entry, looked up): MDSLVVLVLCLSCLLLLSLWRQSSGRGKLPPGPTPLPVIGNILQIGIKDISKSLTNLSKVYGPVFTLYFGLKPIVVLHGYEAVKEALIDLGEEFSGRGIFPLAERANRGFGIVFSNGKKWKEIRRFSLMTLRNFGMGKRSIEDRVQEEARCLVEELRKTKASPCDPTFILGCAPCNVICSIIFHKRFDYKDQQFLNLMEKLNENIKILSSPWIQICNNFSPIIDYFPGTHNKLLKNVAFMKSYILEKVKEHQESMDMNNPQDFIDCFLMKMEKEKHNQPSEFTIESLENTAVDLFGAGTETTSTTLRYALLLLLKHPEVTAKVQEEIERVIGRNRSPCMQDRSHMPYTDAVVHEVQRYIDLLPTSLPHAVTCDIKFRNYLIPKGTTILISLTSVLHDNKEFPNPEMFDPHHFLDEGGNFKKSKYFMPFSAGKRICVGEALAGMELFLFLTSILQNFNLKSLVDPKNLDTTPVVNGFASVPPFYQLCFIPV
CYP2C9 activ – increases human cytochrome P450 2C9 activity; P11712; recombinant CYP2C9, luciferin-H conversion, luminescence; active compounds read high; factor 1 = untreated enzyme, 0 = blocked; activation factor at 5 µM; 1.4% of 96,000 active;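 active = activation factor of 2 or more for CYP2C9 at a 5 µM dose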;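 also: 0 = sulfaphenazole-blocked wells and 1 = vehicle-only wells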
CYP2C19 inh – blocks human cytochrome P450 2C19 | P33261 | CYP2C19 Supersomes, luciferin-H EGE luminescence, 30 min | inhibition, % at 5 µM | 21% of 96,000 active | AID 778;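 active = CYP2C19 inhibition above a set limit at 5 µM in the primary screen, cut at about 50% in these data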;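 also: plate controls were negative control wells for no effect and 2.5 mM tranylcypromine positive control for full effect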
CYP2C19 act – cytochrome P450 2C19 (human) activation; recombinant CYP2C19, luciferin-H EGE luminescence; active compounds read high; 0 = fully inhibited enzyme, 1 = untreated enzyme; 96,000 tested, under 10 active; activation factor at 5 µM;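 active = activation factor of at least 2 at 5 µM in the primary screen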;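 also: 0 = wells with 2.5 mM tranylcypromine and 1 = vehicle-only wells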
Mac1 fbg inh – blocks human CD11b/CD18 adhesion to fibrinogen | K562 CD11b/CD18 adhesion to fibrinogen, ATPlite luminescence; Mn2+ added to activate the integrin | inhibition, % at 10 µM | AID 1497 | 0.54% of 93,000 active | P05107+P11215;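 active = primary inhibition of 50% or more at 10 µM, then 40% or more on retest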
Mac1 fbg enh – increases human CD11b/CD18 adhesion to fibrinogen. P05107+P11215. K562 CD11b/CD18 adhesion to fibrinogen, ATPlite luminescence. activation, % at 10 µM. 0.07% of 93,000 active;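 active = 10 µM primary screen giving 50% or more activity, confirmed by 40% or more on retest at that dose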
The depositor's hits bear a star. In the library only some 28% were active in any assay of this set; here they are far more common.

What do the screens show for `Cc1ccc(S(=O)(=O)C(C#N)c2nc3ccccc3nc2N2CCCC2)cc1` (stereo unspecified)?
CYP2C9 inh: 55*; CYP2C9 activ: 0.5; CYP2C19 inh: 87*; CYP2C19 act: 0.1; Mac1 fbg inh: 25; Mac1 fbg enh: -1

How did C=CCn1c(SCC(=O)NCc2ccccc2)nnc1C1CCCCC1 do in these assays?
CYP2C9 inh: 40; CYP2C9 activ: 0.6; CYP2C19 inh: 15; CYP2C19 act: 0.8; Mac1 fbg inh: -20; Mac1 fbg enh: 2

How did Clc1ccc(/C=C/c2nc3ccccc3[nH]2)cc1 do in these assays?
CYP2C9 inh: 15; CYP2C9 activ: 0.8; CYP2C19 inh: 36; CYP2C19 act: 0.6

How did O=C(NCc1ccncc1)Nc1ccc(F)cc1 do in these assays?
CYP2C9 inh: 79*; CYP2C9 activ: 0.2; CYP2C19 inh: 92*; CYP2C19 act: 0.1; Mac1 fbg inh: -7; Mac1 fbg enh: 3

What do the screens show for `Cc1cc(Cl)c2c(c1)[C@]1(C(=O)N2)[C@@H]2C(=O)N(Cc3ccccc3)C(=O)[C@@H]2[C@@H]2CCCN21`?
CYP2C9 inh: 12; CYP2C9 activ: 0.9; CYP2C19 inh: 18; CYP2C19 act: 0.8; Mac1 fbg inh: -12; Mac1 fbg enh: 4

Results for CCOC(=O)c1c(NS(C)(=O)=O)sc2c1CCC(C)C2 (stereo unspecified) ?
CYP2C9 inh: 57*; CYP2C9 activ: 0.4; CYP2C19 inh: 31; CYP2C19 act: 0.7; Mac1 fbg inh: -5; Mac1 fbg enh: 0

Results for c1ccc(C2=Nc3ccccc3SC2c2nc3ccccc3[nH]2)cc1 (stereo unspecified) ?
CYP2C9 inh: 34; CYP2C9 activ: 0.7; CYP2C19 inh: 45; CYP2C19 act: 0.6; Mac1 fbg inh: -4; Mac1 fbg enh: 4

How did O=C1NCCN1CCNS(=O)(=O)c1ccc2ccccc2c1 do in these assays?
CYP2C9 inh: 23; CYP2C9 activ: 0.8; CYP2C19 inh: 16; CYP2C19 act: 0.8; Mac1 fbg inh: 8; Mac1 fbg enh: 2

What do the screens show for `Cc1ccc(C2=Nc3ccccc3NC(C)(c3ccc(C)o3)C2)o1` (stereo unspecified)?
CYP2C9 inh: 69*; CYP2C9 activ: 0.3; CYP2C19 inh: 95*; CYP2C19 act: 0.1; Mac1 fbg inh: -18; Mac1 fbg enh: 0

Results for CC(C)Oc1ccc(C(CC(=O)NCc2ccco2)c2ccccc2)cc1 (stereo unspecified) ?
CYP2C9 inh: 68*; CYP2C9 activ: 0.3; CYP2C19 inh: 61*; CYP2C19 act: 0.4; Mac1 fbg inh: 9; Mac1 fbg enh: -4

Results for CCCC/C(C)=N/NC(=O)C(=O)NCCc1ccccc1 ?
CYP2C9 inh: 15; CYP2C9 activ: 0.8; CYP2C19 inh: 2; CYP2C19 act: 1; Mac1 fbg inh: -14; Mac1 fbg enh: -4

Results for Cc1c(NS(=O)(=O)c2ccccc2)cc(Cl)c(O)c1C ?
CYP2C9 inh: -150; CYP2C9 activ: 2.5*; CYP2C19 inh: 99*; CYP2C19 act: 0; Mac1 fbg inh: 102; Mac1 fbg enh: 0

Results for CC(=O)Nc1ccc(C(=O)N/N=C/c2ccccc2OC(=O)c2ccc(Cl)cc2)cc1 ?
CYP2C9 inh: 60*; CYP2C9 activ: 0.4; CYP2C19 inh: 40; CYP2C19 act: 0.6

Results for COc1ccc(Cc2nnc(SCC(=O)Nc3ncc(C)s3)o2)cc1 ?
CYP2C9 inh: 11; CYP2C9 activ: 0.9; CYP2C19 inh: 6; CYP2C19 act: 0.9; Mac1 fbg inh: 3; Mac1 fbg enh: -5

How did CN(C)S(=O)(=O)c1ccc2c(c1)C(CC(=O)O)NC2=O (stereo unspecified) do in these assays?
CYP2C9 inh: 16; CYP2C9 activ: 0.8; CYP2C19 inh: 8; CYP2C19 act: 0.9; Mac1 fbg inh: -4; Mac1 fbg enh: -1

How did Cc1ccc(-n2ncc3c(=O)n(CC#N)cnc32)cc1C do in these assays?
CYP2C9 inh: 18; CYP2C9 activ: 0.8; CYP2C19 inh: 20; CYP2C19 act: 0.8; Mac1 fbg inh: 9; Mac1 fbg enh: -2

What do the screens show for `Cc1nc2ccccc2n1C1CC(=O)N(Cc2ccccc2)C1=O` (stereo unspecified)?
CYP2C9 inh: 32; CYP2C9 activ: 0.7; CYP2C19 inh: 31; CYP2C19 act: 0.7; Mac1 fbg inh: 32; Mac1 fbg enh: -4

What do the screens show for `CCc1ccc(C(=O)c2oc3nc(C)cc(C)c3c2N)cc1`?
Mac1 fbg inh: -5; Mac1 fbg enh: 2

How did Cc1nn(Cc2ccc(Cl)cc2Cl)c(C)c1NC(=O)c1ccc(COc2cc(Cl)ccc2Cl)o1 do in these assays?
CYP2C9 inh: 47; CYP2C9 activ: 0.5; CYP2C19 inh: 32; CYP2C19 act: 0.7

Results for COCCNC(=O)c1ccc(CS(=O)(=O)c2ccc(C)cc2)o1 ?
CYP2C9 inh: -30; CYP2C9 activ: 1.3; CYP2C19 inh: -14; CYP2C19 act: 1.1; Mac1 fbg inh: 2; Mac1 fbg enh: -7

What do the screens show for `O=C(CCN1CCCCCC1)Nc1cccc(F)c1`?
CYP2C9 inh: 2; CYP2C9 activ: 1; CYP2C19 inh: -21; CYP2C19 act: 1.2; Mac1 fbg inh: -9; Mac1 fbg enh: -5

How did COc1ccc(OC)c(C(c2nnnn2C2CCCC2)N2CCN(c3ccccc3F)CC2)c1 (stereo unspecified) do in these assays?
CYP2C9 inh: 94*; CYP2C9 activ: 0.1; CYP2C19 inh: 95*; CYP2C19 act: 0.1; Mac1 fbg inh: -10; Mac1 fbg enh: 8

How did CCCCn1c2c(c(=O)n(C)c1=O)C(CC(=O)OCC(=O)Nc1cccc(C(F)(F)F)c1)C(=O)N2 (stereo unspecified) do in these assays?
CYP2C9 inh: 86*; CYP2C9 activ: 0.1; CYP2C19 inh: 37; CYP2C19 act: 0.6; Mac1 fbg inh: -9; Mac1 fbg enh: -3

What do the screens show for `CCCCN1C(=O)CC(Nc2ccc(CC)cc2)C1=O` (stereo unspecified)?
CYP2C9 inh: 22; CYP2C9 activ: 0.8; CYP2C19 inh: 77*; CYP2C19 act: 0.2; Mac1 fbg inh: -16; Mac1 fbg enh: 4

What do the screens show for `Cc1cc(Cl)ccc1OCC(=O)NCc1ccncc1`?
CYP2C9 inh: 82*; CYP2C9 activ: 0.2; CYP2C19 inh: 95*; CYP2C19 act: 0

Results for CCCCC(CC)CNC(=O)c1[nH]c(C)c(C(C)=O)c1C (stereo unspecified) ?
CYP2C9 inh: 75*; CYP2C9 activ: 0.2; CYP2C19 inh: 63*; CYP2C19 act: 0.4; Mac1 fbg inh: 13; Mac1 fbg enh: 4

What do the screens show for `CCOc1cc(N2CCOCC2)c(OCC)cc1NC(=O)Cc1ccccc1OC`?
CYP2C9 inh: 3; CYP2C9 activ: 1; CYP2C19 inh: 32; CYP2C19 act: 0.7

What do the screens show for `Cc1ccc(NC(=O)CC2C(=O)NC3CCCCC3N2C(=O)c2ccc(F)cc2)cc1C` (stereo unspecified)?
CYP2C9 inh: 64*; CYP2C9 activ: 0.4; CYP2C19 inh: 8; CYP2C19 act: 0.9; Mac1 fbg inh: 40; Mac1 fbg enh: -3
